Source: PubChem
Only a sample is shown.
IDE exosite inh: exo-site inhibitors of human insulin-degrading enzyme | purified IDE, FL-6b probe fluorescence polarization; stronger effect = lower value | z-score at 20 µM | actives 6.3% (n = 17,000);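 active = z-score of -3 or lower, meaning strong loss of probe binding signal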;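 note: His-tagged human IDE residues 42-1019 made in E. coli with 30 nM FL-6b probe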
The depositor's hits bear a star.

SMILES | IDE exosite inh
CN(C)CC#Cc1ccc([C@@H]2[C@H]3CN(C(=O)Cc4ccccn4)CCCCN3[C@H]2CO)cc1 | 0.567
O=C(Cc1ccccc1)N1CCCCN2[C@H](CO)[C@H](c3ccc(C#CC4(O)CCCC4)cc3)[C@@H]2C1 | 1.67
CCCNC(=O)N1[C@@H]2Cn3c(ccc(-c4ccccc4OC)c3=O)[C@H]1[C@@H](C(=O)OC)[C@@H]2CO | 0.756
COc1cccc(-c2ccc([C@@H]3[C@@H](CO)N4CCCCN(C(=O)Cc5ccncc5)C[C@H]34)cc2)c1 | 0.0789
C/C=C/c1ccc(C2[C@@H]3CN(C(=O)c4cnccn4)C[C@H]2N3)cc1 (stereo not given in full) | -0.286
C[C@H]1CN([C@@H](C)CO)C(=O)CCCn2cc(nn2)CO[C@@H]1CN(C)C(=O)Oc1ccc2ccccc2c1 | -0.243
O=C(O)C[C@@H]1CC[C@H]2NC[C@H](O)COC[C@@H]2O1 | 0.271
COc1ccc(-c2ccc([C@H]3[C@H]4CN(C(=O)Cc5ccncc5)CCCCN4[C@H]3CO)cc2)cc1 | 1.74
O=C1CNC[C@H]2[C@H](c3ccc(Br)cc3)[C@@H](CO)N12 | -0.148
